# In article PMC5700166:
# Numbering of substitutions follows the chain as printed.
# Columns and labels:
# Experiment in all cases: protein-binding microarray (PBM); PBM: ~300 nM protein, 6 mM HEPES pH 7.8, 80 mM KCl, 0.5 mM EDTA, 0.5 mM EGTA, 6% glycerol, 35 ng/ul poly-dIdC, 1% milk, 1 h, room temperature; Ap Aiptasia and Nv Nematostella (sea anemones) / Co Capsaspora / Aq Amphimedon (sponge) / Dm Drosophila / Hu human; RHD is the Rel homology domain; high values mean tight binding
# Conditions in all cases: dsDNA, one strand shown
# GST-Ap-NF-kB RHD = molecular target: T1, GST-Ap-NF-kB RHD (Exaiptasia pallida (Aiptasia), UniProt A0A913YAJ5 2-422)
# T1 sequence: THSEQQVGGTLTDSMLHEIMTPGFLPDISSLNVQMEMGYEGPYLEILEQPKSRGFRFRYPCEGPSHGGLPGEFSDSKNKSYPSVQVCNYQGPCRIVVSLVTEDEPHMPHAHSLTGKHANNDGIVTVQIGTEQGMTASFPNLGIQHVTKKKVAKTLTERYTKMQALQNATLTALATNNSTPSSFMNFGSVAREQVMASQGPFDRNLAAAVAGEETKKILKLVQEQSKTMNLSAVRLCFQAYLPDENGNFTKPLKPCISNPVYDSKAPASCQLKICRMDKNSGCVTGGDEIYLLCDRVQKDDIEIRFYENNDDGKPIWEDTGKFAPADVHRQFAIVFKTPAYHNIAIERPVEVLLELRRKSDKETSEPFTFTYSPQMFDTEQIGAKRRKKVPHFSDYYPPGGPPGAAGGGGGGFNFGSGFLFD
# [1] = molecular target: T2, GST-Nv-NF-kB (Cys allele) (Nematostella vectensis, UniProt E5G601 2-411)
# T2 sequence: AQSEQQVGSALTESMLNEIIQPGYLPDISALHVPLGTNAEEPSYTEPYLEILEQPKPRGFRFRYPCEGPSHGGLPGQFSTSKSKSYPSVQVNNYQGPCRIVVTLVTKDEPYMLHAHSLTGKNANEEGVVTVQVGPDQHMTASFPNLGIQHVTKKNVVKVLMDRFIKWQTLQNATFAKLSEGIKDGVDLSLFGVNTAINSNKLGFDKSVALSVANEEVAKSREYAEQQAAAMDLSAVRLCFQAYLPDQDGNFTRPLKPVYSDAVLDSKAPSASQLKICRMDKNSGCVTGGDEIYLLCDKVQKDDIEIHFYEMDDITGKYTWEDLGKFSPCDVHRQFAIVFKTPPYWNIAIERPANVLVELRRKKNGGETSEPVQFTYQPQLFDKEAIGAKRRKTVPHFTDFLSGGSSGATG
# [2] = molecular target: T3, GST-Nv-NF-kB (Ser allele) (Nematostella vectensis, UniProt A7UNT2 2-411)
# T3 sequence: T2 sequence with Q21R, C66S, S207N, E215Q, V217A, E225K, A268E, D399E
# GST-Co-NF-kB = molecular target: T4, GST-Co-NF-kB (Capsaspora owczarzaki, UniProt F1ARL5 200-546)
# T4 sequence: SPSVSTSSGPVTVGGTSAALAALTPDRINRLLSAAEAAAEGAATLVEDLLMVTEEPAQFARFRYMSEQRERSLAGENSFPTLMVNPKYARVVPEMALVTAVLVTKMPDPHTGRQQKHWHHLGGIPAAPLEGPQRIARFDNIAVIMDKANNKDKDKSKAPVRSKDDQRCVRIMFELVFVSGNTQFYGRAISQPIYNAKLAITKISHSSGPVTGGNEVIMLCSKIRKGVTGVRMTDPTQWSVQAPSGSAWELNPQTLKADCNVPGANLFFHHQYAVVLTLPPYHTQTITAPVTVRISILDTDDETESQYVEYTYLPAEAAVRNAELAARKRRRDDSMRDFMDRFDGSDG
# GST-Dm-Relish = molecular target: T5, GST-Dm-Relish (Drosophila melanogaster, UniProt Q94527 99-473)
# T5 sequence: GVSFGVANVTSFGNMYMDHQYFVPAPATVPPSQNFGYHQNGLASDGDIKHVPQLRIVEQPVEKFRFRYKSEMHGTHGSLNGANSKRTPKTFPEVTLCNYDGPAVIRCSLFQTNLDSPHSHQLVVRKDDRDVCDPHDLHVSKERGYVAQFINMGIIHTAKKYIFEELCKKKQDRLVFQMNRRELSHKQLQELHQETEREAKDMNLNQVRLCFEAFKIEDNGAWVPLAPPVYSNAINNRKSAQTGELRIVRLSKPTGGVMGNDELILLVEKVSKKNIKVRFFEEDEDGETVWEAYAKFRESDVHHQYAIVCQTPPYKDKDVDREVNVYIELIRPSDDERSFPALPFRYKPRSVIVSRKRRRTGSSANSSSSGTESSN
# GST-Aq-NF-kB = molecular target: T6, GST-Aq-NF-kB (Amphimedon queenslandica, UniProt A9Y5G7 2-389)
# T6 sequence: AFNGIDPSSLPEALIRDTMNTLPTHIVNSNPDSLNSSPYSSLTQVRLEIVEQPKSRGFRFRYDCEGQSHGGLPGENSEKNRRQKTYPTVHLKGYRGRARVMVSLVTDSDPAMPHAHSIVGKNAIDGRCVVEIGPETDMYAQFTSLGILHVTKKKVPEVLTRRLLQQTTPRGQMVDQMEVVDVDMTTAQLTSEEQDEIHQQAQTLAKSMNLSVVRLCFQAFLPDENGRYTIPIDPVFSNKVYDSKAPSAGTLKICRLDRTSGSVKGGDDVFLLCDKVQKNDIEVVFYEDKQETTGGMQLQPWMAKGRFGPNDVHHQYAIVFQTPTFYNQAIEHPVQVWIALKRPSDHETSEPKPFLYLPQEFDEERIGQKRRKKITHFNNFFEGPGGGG
# GST-Hu-p50 = GST-Hu-p50 (Homo sapiens, UniProt P19838 7-356)
# GST-Hu-p50, sequence (P19838 7-356): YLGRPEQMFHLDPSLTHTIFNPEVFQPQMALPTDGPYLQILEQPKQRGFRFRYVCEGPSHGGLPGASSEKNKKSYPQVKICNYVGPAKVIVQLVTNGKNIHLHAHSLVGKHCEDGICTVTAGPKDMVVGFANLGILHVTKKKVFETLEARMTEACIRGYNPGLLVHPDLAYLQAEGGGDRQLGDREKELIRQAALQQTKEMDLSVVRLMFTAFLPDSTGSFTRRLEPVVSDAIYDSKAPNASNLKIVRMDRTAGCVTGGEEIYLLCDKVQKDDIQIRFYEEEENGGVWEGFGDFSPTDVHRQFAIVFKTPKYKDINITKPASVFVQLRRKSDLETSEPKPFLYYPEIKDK
Sequence,binding signal (GST-Ap-NF-kB RHD) [z-score],binding signal [1] [z-score],binding signal [2] [z-score],binding signal (GST-Co-NF-kB) [z-score],binding signal (GST-Dm-Relish) [z-score],binding signal (GST-Aq-NF-kB) [z-score],binding signal (GST-Hu-p50) [z-score]
CCGATTAACATCAAAACCCCCCCTGATGTTAATCGGGTCTTGATTCGCTTGACGCTGCTG,8.72,6.19,6.72,6.13,9.97,7.1,6.53
CCGATTAACATCAGCAAATTCCCTGATGTTAATCGGGTCTTGATTCGCTTGACGCTGCTG,3.17,5.15,5.81,2.77,4.19,4.34,4.19
CCGATTAACATCAGGGGGTTTGATGATGTTAATCGGGTCTTGATTCGCTTGACGCTGCTG,6.11,4.29,6.14,1.61,5.81,4.09,6.03
CCGATTAACATCACGGGGGAAAATGATGTTAATCGGGTCTTGATTCGCTTGACGCTGCTG,6.86,6.21,9.47,11.7,4.45,5.8,6.51
CCGATTAACATCACAGAACCCCCTGATGTTAATCGGGTCTTGATTCGCTTGACGCTGCTG,7.53,5.51,7.39,2.33,7.46,5.42,6.43
CCGATTAACATCACACTACCCCCTGATGTTAATCGGGTCTTGATTCGCTTGACGCTGCTG,4.66,2.12,4.06,3.89,1.77,2.65,3.3
CCGATTAACATCAAAAACCCCCGTGATGTTAATCGGGTCTTGATTCGCTTGACGCTGCTG,9.67,8.8,8.78,4.41,10.8,8.35,7.43
CCGATTAACATCAGGGGATGTTATGATGTTAATCGGGTCTTGATTCGCTTGACGCTGCTG,5.57,6.43,7.06,3.17,5.86,5.53,5.29
CCGATTAACATCAGGGGAAGATATGATGTTAATCGGGTCTTGATTCGCTTGACGCTGCTG,6.06,6.63,7.91,8.77,4.01,6.09,5.33
CCGATTAACATCAAGGGGTTTTCTGATGTTAATCGGGTCTTGATTCGCTTGACGCTGCTG,7.68,7.5,6.68,1.68,7.2,6.95,6.56
CCGATTAACATCAGGGGAAAACATGATGTTAATCGGGTCTTGATTCGCTTGACGCTGCTG,6.62,7.81,9.93,8.6,5.04,6.17,6.18
CCGATTAACATCAAAATTCCCTATGATGTTAATCGGGTCTTGATTCGCTTGACGCTGCTG,4.89,8.05,7.32,3.27,5.2,6.99,5.69
CCGATTAACATCAATTTACCCCCTGATGTTAATCGGGTCTTGATTCGCTTGACGCTGCTG,6.21,4.95,6.18,8.79,3.42,4.56,5.04
CCGATTAACATCAAGGTTTCCCCTGATGTTAATCGGGTCTTGATTCGCTTGACGCTGCTG,7.4,8.19,10.3,8.15,7.08,6.28,6.46
CCGATTAACATCAGGGAGATCCCTGATGTTAATCGGGTCTTGATTCGCTTGACGCTGCTG,7.41,8.14,4.37,1.54,7.36,8.85,4.68
CCGATTAACATCAGAGAATCCCCTGATGTTAATCGGGTCTTGATTCGCTTGACGCTGCTG,9.54,9.8,10.9,3.37,8.56,7.28,6.99
CCGATTAACATCAGGGGGAATCATGATGTTAATCGGGTCTTGATTCGCTTGACGCTGCTG,8.02,7.33,8.26,8.51,6.2,5.7,6.66
CCGATTAACATCAGAAAACCCCCTGATGTTAATCGGGTCTTGATTCGCTTGACGCTGCTG,10.8,10,11,4.05,10,8.84,8.24
CCGATTAACATCAAGTAATCCCCTGATGTTAATCGGGTCTTGATTCGCTTGACGCTGCTG,7.36,7.72,7.94,3.88,7.56,6.04,5.93
CCGATTAACATCAGGGAAATTTATGATGTTAATCGGGTCTTGATTCGCTTGACGCTGCTG,5.86,8.28,7.67,5.84,4.1,7.49,5.55
CCGATTAACATCAGGAAAACCCCTGATGTTAATCGGGTCTTGATTCGCTTGACGCTGCTG,8.2,8.89,6.66,2.41,8.77,9.24,7.4
CCGATTAACATCAATAACCCCCATGATGTTAATCGGGTCTTGATTCGCTTGACGCTGCTG,5.5,4.47,4.38,2.27,5.69,4.84,5.31
